PubChem BioAssay (NCATS)
Inconclusive results are not listed. The source made the active and inactive calls. Calls follow the shape of the dose curve; as a rule, active = well fitted curve in the direction sought with a large enough effect; inconclusive = small, poorly fitted or top-dose-only effect, or another doubt; inactive = no such curve, though single readings can be large; an effect the other way counts as inactive or inconclusive.

What was measured:
[1] = Quantitative High-Throughput drug screen in 47 multiple myeloma cell lines against the NCATS MIPE library collection: KMS12BM_JCRB cell viability assay (AID 1918971); details: KMS12BM myeloma viability, CellTiter-Glo ATP, 48 h; series mostly up to 45.8 µM; also: nearly all actives have a fitted effect of over 35% in size
How it was run: (§1)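 qHTS of the MIPE 4.0 collection: 500 myeloma cells/well, 48 h drug exposure at 37C in 5% CO2, then CellTiter-Glo for 5 min at room temperature before luminescence reading.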

[2] = Quantitative High-Throughput drug screen in 47 multiple myeloma cell lines against the NCATS MIPE library collection: MMM1_PLB cell viability assay (AID 1918976); details: MMM1 myeloma cells viability, CellTiter-Glo, 48 h; series mostly up to 45.8 µM; also: nearly all actives have a fitted effect of over 35% in size
How it was run: (§2)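 Viability after 48 h drug exposure was measured as ATP-dependent luminescence. Cells, 500 per well, sat at 37 °C under 5% CO2; DMSO wells set 100%, media-only wells 0%.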

[3] = Quantitative High-Throughput drug screen in 47 multiple myeloma cell lines against the NCATS MIPE library collection: NCIH929_DSMZ cell viability assay (AID 1918978); details: NCI-H929 myeloma viability, CellTiter-Glo ATP, 48 h; series mostly up to 45.8 µM; also: nearly all actives have a fitted effect of over 35% in size
How it was run: as §2

[4] = Quantitative High-Throughput drug screen in 47 multiple myeloma cell lines against the NCATS MIPE library collection: OCIMY1_PLB cell viability assay (AID 1918979); details: OCI-MY1 myeloma viability, CellTiter-Glo ATP, 48 h; series mostly up to 45.8 µM; also: nearly all actives have a fitted effect of over 35% in size
How it was run: as §2

[5] = Quantitative High-Throughput drug screen in 47 multiple myeloma cell lines against the NCATS MIPE library collection: KMS26_JCRB cell viability assay (AID 1918975); details: KMS26 myeloma cells viability, CellTiter-Glo ATP, 48 h; series mostly up to 45.8 µM; also: nearly all actives have a fitted effect of over 45% in size
How it was run: as §1

[6] = Quantitative High-Throughput drug screen in 47 multiple myeloma cell lines against the NCATS MIPE library collection: MOLP8_DSMZ cell viability assay (AID 1918977); details: MOLP8 myeloma viability, CellTiter-Glo ATP luminescence, 48 h; series mostly up to 45.8 µM; also: nearly all actives have a fitted effect of over 45% in size
How it was run: as §2

[7] = Quantitative High-Throughput drug screen in 47 multiple myeloma cell lines against the NCATS MIPE library collection: MM1S_ATCC cell viability assay (AID 1918980); details: MM1S myeloma viability, CellTiter-Glo ATP luminescence, 48 h; series mostly up to 45.8 µM; also: nearly all actives have a fitted effect of over 45% in size
How it was run: as §2

[8] = Quantitative High-Throughput drug screen in 47 multiple myeloma cell lines against the NCATS MIPE library collection: KMS21BM_JCRB cell viability assay (AID 1918974); details: ATP luminescence, 48 h; viability: at 45.8 µM (top of the series)
How it was run: (§3)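 CellTiter-Glo luminescence (ATP) after 48 h compound exposure, 37C/5% CO2; 500 cells/well; MIPE 4.0 approved/investigational drugs pinned in; DMSO = 100%, media only = 0% viability.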

[9] = Quantitative High-Throughput drug screen in 47 multiple myeloma cell lines against the NCATS MIPE library collection: KMS12PE_JCRB cell viability assay (AID 1918972); details: KMS12PE myeloma viability, CellTiter-Glo ATP, 48 h; series mostly up to 45.8 µM; also: nearly all actives have a fitted effect of over 30% in size
How it was run: as §1

[10] = Quantitative High-Throughput drug screen in 47 multiple myeloma cell lines against the NCATS MIPE library collection: KMS20_JCRB cell viability assay (AID 1918973); details: CellTiter-Glo ATP, 48 h; series mostly up to 45.8 µM; also: nearly all actives have a fitted effect of over 45% in size
How it was run: as §3
Potency is read from the fitted curve at half-maximal effect.

Nc1ccn(C2CO[C@H](CO)O2)c(=O)n1 (stereo partly drawn)
active: Potency [1] 833 nM | Potency [2] 4690 nM
inactive: Potency [3] | Potency [4]

O=C(C[C@@H]1CC=CCCC(=O)O[C@H](c2ccccc2)CNC1=O)NCc1ccc(Cl)cc1
inactive: Potency [1] | Potency [5] | Potency [6] | Potency [4]

COc1cc2c(cc1O)CCC1C2CC[C@@]2(C)C1CC[C@@H]2O (stereo partly drawn)
active: Potency [1] 1180 nM | Potency [5] 3720 nM | Potency [2] 6620 nM | Potency [3] 7430 nM | Potency [4] 3320 nM | Potency [7] 4690 nM

CCN(C(=O)c1c(O)c2c(Cl)cccc2n(C)c1=O)c1ccccc1
inactive: Potency [1] | Potency [6] | Potency [4]

COc1cc(C(C)C)c(Oc2cnc(NC(CO)CO)nc2N)cc1I
inactive: Potency [1] | Potency [6] | Potency [3] | Potency [4]
active: Potency [8] 662 nM | Potency [5] 2640 nM | Potency [7] 1050 nM

CC(O)(C#Cc1ccc2c(c1)N(c1nc(N)ncc1Cl)CC2)c1nccs1 (stereo not drawn)
active: Potency [9] 13200 nM | Potency [10] 2640 nM | Potency [8] 332 nM | Potency [2] 20900 nM | Potency [3] 1180 nM | Potency [4] 14800 nM | Potency [7] 11800 nM

O=C(O)c1ccc(Nc2ncc3c(n2)-c2ccc(Cl)cc2C(c2c(F)cccc2F)=NC3)cc1
inactive: Potency [2] | Potency [4]
active: Potency [1] 296 nM | Potency [8] 743 nM

CCN(CC)CCNC(=O)c1c(C)[nH]c(C=C2C(=O)Nc3ccc(F)cc32)c1C
active: Potency [9] 1360 nM | Potency [10] 855 nM | Potency [8] 762 nM | Potency [5] 17100 nM | Potency [2] 6790 nM | Potency [3] 960 nM | Potency [4] 13600 nM

Cn1cc(C[C@@H](N)C(=O)O)c2ccccc21
active: Potency [1] 2290 nM | Potency [2] 645 nM
inactive: Potency [5] | Potency [4] | Potency [7]

CCCCCN=C(N)NN=Cc1c[nH]c2ccc(OC)cc12
active: Potency [1] 6620 nM | Potency [5] 10500 nM | Potency [3] 13200 nM

c1cc(CN2CCCNCCNCCCNCC2)ccc1CN1CCCNCCNCCCNCC1
inactive: Potency [1] | Potency [5]

CC(C=CC=C(C)C=CC1=C(C)CCCC1(C)C)=CC=CC=C(C)C=CC=C(C)C=CC1=C(C)CCCC1(C)C
active: Potency [5] 13200 nM | Potency [2] 14800 nM | Potency [7] 5900 nM
inactive: Potency [1]

COC1=C2C[C@@H](C)C[C@H](OC)[C@@H](O)[C@@H](C)C=C(C)[C@H](OC(N)=O)[C@@H](OC)C=CC=C(C)C(=O)NC(=CC1=O)C2=O
active: Potency [1] 118 nM | Potency [5] 52.6 nM | Potency [6] 41.8 nM | Potency [3] 118 nM | Potency [4] 166 nM | Potency [7] 59 nM

NS(=O)(=O)OC[C@@H]1C[C@@H](n2ccc3c(N[C@H]4CCc5ccccc54)ncnc32)C[C@H]1O
active: Potency [1] 6620 nM | Potency [5] 2640 nM | Potency [7] 2640 nM

O=C(CN1C(=O)C2(CCCC2)NC[C@H]1c1cc(F)cc(F)c1)Nc1ccc2c(c1)C[C@@]1(C2)C(=O)Nc2ncccc21
inactive: Potency [1] | Potency [5] | Potency [3] | Potency [7]

CN1CCc2c(c3ccccc3n2Cc2ccc(C(=O)NO)cc2)C1
active: Potency [1] 16600 nM | Potency [5] 20900 nM | Potency [3] 10500 nM | Potency [7] 16600 nM

COc1ccc([C@@H]2CNC(=O)C2)cc1OC1CCCC1
inactive: Potency [1] | Potency [4]
active: Potency [10] 3720 nM | Potency [3] 4180 nM | Potency [7] 743 nM

O=c1c(O)c(-c2ccc(O)c(O)c2)oc2cc(O)ccc12
active: Potency [1] 26400 nM | Potency [2] 26400 nM | Potency [6] 18700 nM | Potency [4] 23500 nM | Potency [7] 23500 nM

CCCCC(=O)O[C@]1(C(=O)CO)[C@@H](C)C[C@H]2[C@@H]3CCC4=CC(=O)C=C[C@]4(C)[C@@]3(F)[C@@H](O)C[C@@]21C
active: viability [8] 131%
inactive: Potency [1] | Potency [5] | Potency [2] | Potency [3] | Potency [4]

C=CC1=C(C(=O)O)N2C(=O)[C@@H](NC(=O)C(=NO)c3csc(N)n3)[C@H]2SC1
inactive: Potency [1] | Potency [5] | Potency [3] | Potency [4] | Potency [7]

c1ccc2c(Oc3nc(Nc4ccc(N5CCOCC5)cc4)c4ncn(C5CCCCC5)c4n3)cccc2c1
inactive: Potency [7]
active: Potency [1] 16600 nM | Potency [2] 13200 nM

CC(=O)N[C@H]1[C@@H]([C@H](O)[C@H](O)CO)OC(C(=O)O)=C[C@@H]1N=C(N)N
inactive: Potency [1] | Potency [5] | Potency [4] | Potency [7]

COc1cc(C[C@@H](CO)[C@H](CO)Cc2ccc(O)c(OC)c2)ccc1O
active: Potency [9] 3720 nM | Potency [10] 526 nM | Potency [8] 2350 nM | Potency [5] 1320 nM | Potency [3] 590 nM
inactive: Potency [4]

CCc1c(O)cc(O)c(C(=O)c2ccc(OCCN3CCOCC3)c(OC)c2)c1CC(=O)N(CCOC)CCOC
active: Potency [1] 1050 nM | Potency [5] 833 nM | Potency [2] 1480 nM | Potency [3] 1050 nM | Potency [4] 16600 nM | Potency [7] 1480 nM

CC(=O)C1=C(O)C=C2Oc3c(C(C)=O)c(O)c(C)c(O)c3C2(C)C1=O (stereo not drawn)
inactive: Potency [1] | Potency [3] | Potency [4] | Potency [7]

CCCCCCCCCCCCc1ccc(S(=O)(=O)Nc2nncs2)cc1
inactive: Potency [1] | Potency [5] | Potency [3] | Potency [4]

C=C[C@@H]1CN2CCC1C[C@H]2[C@H](O)c1ccnc2ccc(OC)cc12 (stereo partly drawn)
inactive: Potency [1] | Potency [6] | Potency [3] | Potency [4]

O=c1ccn([C@@H]2O[C@H](CO)[C@H](O)[C@@H]2F)c(=O)[nH]1
inactive: Potency [9] | Potency [10] | Potency [8] | Potency [5] | Potency [4]
active: Potency [2] 2640 nM | Potency [3] 11800 nM

NC(=O)c1ncn([C@@H]2O[C@H](CO)[C@@H](O)[C@@H]2O)c1N
inactive: Potency [1] | Potency [5] | Potency [3] | Potency [4]

Cc1noc(-c2ccc(CSCCC(=O)O)cc2)c1NC(=O)OC(C)c1ccccc1Cl (stereo not drawn)
inactive: Potency [1] | Potency [5] | Potency [6] | Potency [3] | Potency [7]

CS(=O)(=O)N1CCc2c(-c3cnc(N)nc3)nc(N3CCOCC3)nc21
active: Potency [1] 935 nM | Potency [5] 132 nM | Potency [2] 148 nM | Potency [3] 20.9 nM | Potency [7] 235 nM

Nc1nc(=O)n([C@H]2C[C@H](O)[C@@H](CO)O2)cc1F
inactive: Potency [5] | Potency [4]
active: Potency [9] 59 nM | Potency [3] 16600 nM | Potency [7] 7.4 nM

Nc1cccc2c1C(=O)N(C1CCC(=O)NC1=O)C2=O (stereo not drawn)
active: Potency [7] 526 nM
inactive: Potency [9] | Potency [6] | Potency [4]

COc1cc(OC)c(NC(=O)Nc2cc(C)on2)cc1Cl
inactive: Potency [9] | Potency [5] | Potency [3] | Potency [4]

Cc1cc(-c2nnc3n2CCCCC3)c(C)n1-c1ccccc1
active: Potency [9] 20900 nM | Potency [4] 1.2 nM
inactive: Potency [3]

O=C(NNC(=O)c1ccc(CNS(=O)(=O)c2ccc(F)c(Cl)c2)cc1)c1ccccc1
inactive: Potency [6] | Potency [3] | Potency [4]

CN(N=O)C(=O)N[C@H]1C(O)OC(CO)[C@@H](O)[C@H]1O (stereo partly drawn)
inactive: Potency [10] | Potency [6] | Potency [3]
